BRCA1 expr act: qHTS Assay to Identify Small Molecule Activators of BRCA1 Expression; hit rate 1.1% among 380,000; Potency, µM (series often up to 46.1 µM), without a hit: at the highest dose activation, most hits filed as activators; MCF7-BRCA1-FFLuc reporter, luminescence, 48 h; response scale: scaled: vehicle 0%, 10 µM genistein 100%; further: potency means the concentration at half of the fitted maximal effect; nearly all actives have a fitted effect of over 80% in size
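First, MCF7-BRCA1-FFLuc cells (2000/well) attach for 2 h; next, compounds are pin-added and incubated 48 h at 37 °C; finally, luciferase reagent is added and luminescence read after 15 min.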
Giardia killer: Small Molecules that selectively kill Giardia lamblia: qHTS | Giardia lamblia trophozoite viability | activity change, % at 7.66 µM, hits read low | hit rate 0.15% among 340,000 | AID 540267, 2011; in the data active means activity change below about -80%; inconclusive means between about -30% and that limit;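 further: parasites exposed to compound for two days anaerobically before the ATP read; on the % scale 0 is the no-effect control and ±100 the full control effect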
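Trophozoites 100 cells/well + cpd; 48 hrs, 37 deg C, anaerobic. ATPLite 1-Step added, 15-30 min RT, luminescence read (ATP-based viability).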
ELG1 DNA repair: qHTS screen for small molecules that inhibit ELG1-dependent DNA repair in human embryonic kidney (HEK293T) cells expressing luciferase-tagged ELG1 | Potency, µM (titrated, usually from 46.1 µM), without a hit: at the top dose activity change, negative = inhibition, most hits filed as inhibitors | HEK293T ELG1-luciferase reporter, luminescence, 16 h; DNA damage induced by 5-fluorouridine | hit rate 2.3% among 330,000; further: potency means the concentration at half of the fitted maximal effect; on the % scale 0 is the no-effect control and ±100 the full control effect; nearly all actives have a fitted effect of over 55% in size
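Step one: seed 2,000 cells per well. Step two: pin-transfer compound or DMSO alongside 5-fluorouridine. Step three: incubate 16 hr, 37 °C, 5% CO2. Step four: add ONE-Glo, wait 30 min, read luminescence.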
RORg inh: qHTS for inhibitors of ROR gamma transcriptional activity; Nuclear receptor ROR-gamma (Mus musculus), P51450; Drosophila S2 Gal4-RORgamma UAS-luciferase reporter, 20 h; Potency, µM (top dose mostly 53.6 µM), without a hit: at the top dose activity change, negative = inhibition, most hits filed as inhibitors; hit rate 5.4% among 310,000; further: potency means the concentration at half of the fitted maximal effect; on the % scale 0 is the no-effect control and ±100 the full control effect; nearly all actives have a fitted effect of over 60% in size
Target sequence (P51450 whole entry, looked up, the tested form may be a part): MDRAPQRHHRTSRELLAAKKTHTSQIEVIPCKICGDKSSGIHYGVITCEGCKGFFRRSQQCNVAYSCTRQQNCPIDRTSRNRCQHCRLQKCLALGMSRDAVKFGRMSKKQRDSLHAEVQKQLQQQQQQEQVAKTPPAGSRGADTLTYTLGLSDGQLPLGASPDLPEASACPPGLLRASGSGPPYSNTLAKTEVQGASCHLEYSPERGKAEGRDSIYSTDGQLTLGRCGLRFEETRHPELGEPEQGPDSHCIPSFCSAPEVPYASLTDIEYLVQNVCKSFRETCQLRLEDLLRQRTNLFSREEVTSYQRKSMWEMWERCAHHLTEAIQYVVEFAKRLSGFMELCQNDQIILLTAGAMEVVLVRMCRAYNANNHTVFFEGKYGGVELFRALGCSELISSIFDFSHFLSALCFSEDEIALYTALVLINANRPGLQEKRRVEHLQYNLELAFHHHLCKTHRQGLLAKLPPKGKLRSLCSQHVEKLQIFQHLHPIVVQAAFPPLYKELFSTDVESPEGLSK
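A Gal4/UAS one-hybrid system in insect cells: metallothionein-promoter Gal4–ROR gamma fusion plus Photinus luciferase reporter. Copper sulfate 700 uM final, 20 hr ambient incubation, luminescent detection after 10 min with reagent.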
p53 reactivator: qHTS assay for re-activators of p53 using a Luc reporter; H1299 p53-A138V BP100-luciferase reporter, luminescence, 24 h; Potency, µM (doses to about 92.2 µM), inactives show at the highest dose activity change, positive = activation, actives largely listed as activators; hit rate 0.063% among 320,000; AID 504706, 2011; further: potency means the concentration at half of the fitted maximal effect; % of control where 0% means no effect; nearly all actives have a fitted effect of over 45% in size
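H1299 (p53-null), stable ts p53-A138V + BP100-Luc; 1000 cells/well, Opti-MEM/10% FBS; cpd 4 pt, 1:5; 24 h, 37 deg C, 5% CO2; detection reagent 10 min RT; luminescence.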
Gal4-VP16 FLuc: VP16 counterscreen qHTS for inhibitors of ROR gamma transcriptional activity. Drosophila S2 Gal4-VP16 UAS-luciferase, luminescence, 20 h. AID 2546, 2010. hit rate 3.5% among 310,000. Potency, µM (titrated, usually from 53.6 µM), for the others: at the top dose activity, negative = inhibition, usual class: inhibitors;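 further: Gal4-VP16 expression switched on by copper sulfate through the metallothionein promoter; potency means the concentration at half of the fitted maximal effect; on the % scale 0 is the no-effect control and ±100 the full control effect; nearly all actives have a fitted effect of over 50% in size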
* hit, by the source's call; ? = inconclusive; . = no result given; [ ] = remark or other dose. Rows were chosen to be rich in hits. Some 7.6% of all compounds tested hit in one or more screens of this group. Unless noted, the call rests on the fitted dose curve; in most records, active means well fitted curve in the direction sought with a large enough effect; inconclusive means small, poorly fitted or top-dose-only effect, or another doubt; inactive means no such curve, though single readings can be large; an effect the other way counts as inactive or inconclusive.

SMILES	BRCA1 expr act	Giardia killer	ELG1 DNA repair	RORg inh	p53 reactivator	Gal4-VP16 FLuc
CCOc1ccc(NC(=S)N2CCCC2)cc1	14.8%	1.8	24.7%	-15.6%	13.8%	-5.5%
Cc1cc(Br)cc(C)c1NC(=S)NC(=O)CC(C)C	0.0%	-12.2	-1.9%	4.47µM*	12.6%	7.94µM*
COc1ccc(NC(=O)c2oc3ccccc3c2NC(=O)c2ccco2)cc1	-13.0%	4.8	10.3µM*	62.3%	1.1%	6.9%
C/C=C1\COC(C(=O)NCc2ccncc2)(C(F)(F)F)C=C1C=C1CCCCC1 (stereo not drawn)	20.4%	35.1	.	15.8µM*	.	?
COC(=O)C1=NNC2C(=O)N(C3CCCCC3)C(=O)C12 (stereo not drawn)	-69.5%	-3.7	4.2%	-2.9%	-1.8%	-1.4%
C/C(=N\NC(=O)COc1ccccc1-c1ccccc1)c1ccccn1	-37.0%	-19.3	?	1.12µM*	?	?
CC1CN(c2ncc(/C=N/NC(=O)c3ccccc3O)s2)CC(C)O1 (stereo not drawn)	-15.6%	12.0	?	0.355µM*	0.7%	1.26µM*
CNC(=O)C(=O)NCCN1CCN(C(=O)c2ccc([N+](=O)[O-])cc2)CC1	1.4%	0.7	10.5%	-3.6%	-0.3%	-0.2%
COc1ccccc1CNC(=O)CSc1ccsc1[N+](=O)[O-]	12.6µM*	?	?	8.7%	?	-4.9%
CC1(C)CC(=O)C=C(C(=O)N2CCCC(C(=O)c3cccc(Cl)c3)C2)O1 (stereo not drawn)	-15.8%	1.7	-4.8%	39.4%	0.3%	-11.1%
O=C(/C=C/c1ccc2c(c1)OCO2)c1ccccc1	.	.	.	?	.	27.8%
COc1ccc(-c2cc(C(F)(F)F)nc(S(=O)(=O)CCCC(=O)Nc3cccnc3Cl)n2)cc1OC	-6.2%	-17.8	?	1.58µM*	-20.5%	?
CCOC(=O)c1ccc(-c2ccc(CO)o2)cc1	-6.9%	3.8	?	11.2µM*	0.9%	?
COC(=O)C(Cc1ccc(O)cc1)NC(=O)c1ccc2c(c1)OCCO2 (stereo not drawn)	0.8%	?	?	0.631µM*	11.9%	2µM*
CCOc1ccc(NC(=O)C2C3C=CC4(CN(C(C(=O)OC)C(C)C)C(=O)C24)O3)cc1 (stereo not drawn)	-8.3%	21.4	15.1%	-16.8%	-5.9%	1.8%
O=C(Nc1ncccn1)c1cc([N+](=O)[O-])cc([N+](=O)[O-])c1	-35.6%	-25.8	1.5%	-18.1%	-7.2%	-6.5%
CC1(C)NC(=O)N(CC(O)COc2ccc(-c3ccc(C#N)cc3)cc2)C1=O (stereo not drawn)	-30.5%	2.4	-19.2%	42.2%	6.1%	-14.7%
CSCc1ccc(C(=O)N2CCCC(Nc3ccc4c(c3)OCCO4)C2)o1 (stereo not drawn)	0.8%	-0.1	9.1%	-2.0%	12.0%	5.9%
O=C(/C=C/c1ccco1)NCC1COc2ccccc2O1 (stereo not drawn)	-4.3%	21.3	?	2.5%	2.2%	11.2µM*
Oc1[nH]c(N=C2N=c3ccccc3=N2)c2ccccc12	-58.6%	-18.4	?	0.501µM*	?	2.51µM*
O=C(Nc1nc(-c2ccccn2)cs1)Nc1ccc(F)cc1F	-1.0%	3.3	?	3.55µM*	?	?
Cc1nc2ccc(N=NC3=C(O)CC(C)(C)CC3=O)cc2s1	0.4%	0.6	?	-34.6%	?	-29.7%
CC(C)CNC(=O)C(=O)NC1CCCC1	27.2%	9.3	.	.	.	.
Cc1ccc(Cl)cc1NC(=O)CSc1nnc(C)n1-c1ccccc1	-5.9%	-13.1	-16.3%	3.98µM*	-15.0%	5.62µM*
O=C(Nc1nc(-c2cc(F)ccc2F)cs1)c1ccccn1	8.6%	-2.3	-0.4%	0.1µM*	11.4%	1.26µM*
SMILES	BRCA1 expr act	Giardia killer	ELG1 DNA repair	RORg inh	p53 reactivator	Gal4-VP16 FLuc
COc1ccc(C/C(C)=N/NC(=O)c2ccc(Cl)cc2)cc1	-31.7%	-14.6	3.3%	11.2µM*	-0.4%	?
O=C(Nc1cc(Cl)ccn1)C1CCN(S(=O)(=O)c2cccs2)CC1	-76.3%	-5.8	8.2µM*	?	2.9%	-5.6%
COc1ccc2c(c1)O[C@@H](c1ccc3c(c1)OCO3)[C@H](OC(=O)NC1CCCC1)C2=O	.	.	.	-3.6%	.	-5.8%
COc1ccc(-c2cc(C(=O)N3CCN(c4ccccc4)CC3)c3ccccc3n2)cc1	-3.8%	-18.8	-23.8%	33.3%	-0.5%	-5.1%
Cc1ccccc1C1N=C2Oc3ccccc3C=C2C(=O)N1 (stereo not drawn)	-38.4%	.	.	.	.	.
Fc1cccc(NC(=S)NCCCN2CCOCC2)c1	-8.4%	12.8	18.5%	-0.6%	-5.3%	8.8%
COc1ccc(O)c(-c2cc(-c3cccc(Br)c3)n[nH]2)c1	-68.2%	7.0	?	?	?	?
Cc1cccc(-n2c(C)cc(/C=N/NC(=O)c3ccc(CN4CCOCC4)cc3)c2C)c1	0.2%	9.8	-14.0%	10µM*	-13.9%	-4.4%[0.365 µM]
COc1ccccc1C(=O)NC(=S)Nc1ccc(Cc2ccncc2)cc1	2.6%	-8.1	-17.7%	?	4.9%	-15.2%
CCOC(=O)C1=C(C)NC(=S)NC1c1ccc(-c2cccc(Cl)c2C)o1 (stereo not drawn)	-43.1%	5.3	20.6µM*	3.98µM*	4.6%	8.91µM*
CCC1CCCCN1C(=S)NC(=O)c1cccs1 (stereo not drawn)	-1.4%	-14.0	-14.0%	0.708µM*	0.9%	1.12µM*
CCCCCC(=O)N/N=C(\C)c1ccccn1	-91.0%	-9.1	?	0.355µM*	6.2%	0.562µM*
CC(C(=O)N1CCOCC1)c1ccccc1 (stereo not drawn)	4.1%	?	0.0%	.	-0.2%	.
COc1ccccc1C(=O)Nc1sc(C(=O)N2CCCC2)c(C)c1C#N	-10.6%	-11.1	?	3.98µM*	-9.4%	7.94µM*
COC(=O)C1=C(C)NC(=O)/C1=C\c1cc(C)n(-c2ccccc2C)c1C	-23.7%	-5.8	20.6µM*	-8.2%	0.8%	-13.0%
O=C(NNc1ccccc1)C(=O)NNS(=O)(=O)c1ccc(CCCl)cc1	-1.4%	4.1	6.51µM*	26.0%	8.1%	-4.9%
CCc1ccc(-c2cc(-c3n[nH]c(=S)n3CC)c3ccccc3n2)cc1	.	.	-10.9%	2µM*	18.2%	-22.8%
O=c1cc(-c2ccc(O)cc2)oc2ccc(O)cc12	2.82µM*	-11.8	?	?	?	1.3%
O=C(Nn1c(=O)[nH]c2ccsc2c1=O)c1ccccc1	16.4%	5.5	2.4%	-0.7%	0.5%	1.7%
c1csc(-c2noc(COc3ccc4c(c3)CCCC4)n2)c1	3.98µM*	3.3	?	?	?	6.5%

Source: PubChem BioAssay
